# Source: PubChem BioAssay
# Sampled rows, rich in hits. Any-hit rate of the full collection: about 3.4%.
# ADAM10 inh: inhibits human ADAM10. recombinant ADAM10, EDANS/DABCYL FRET peptide cleavage, 3 h. inhibition, % at 7 µM. hit rate 0.62% among 370,000. AID 720582;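 active means inhibition above a per-campaign cutoff equal to the mean of compounds falling between control-based bounds plus 3 SD, cut at about 20% in these data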;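 further: 0% = DMSO wells while the 100% control is not disclosed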
# Target sequence (O14672 214-748 limits assumed): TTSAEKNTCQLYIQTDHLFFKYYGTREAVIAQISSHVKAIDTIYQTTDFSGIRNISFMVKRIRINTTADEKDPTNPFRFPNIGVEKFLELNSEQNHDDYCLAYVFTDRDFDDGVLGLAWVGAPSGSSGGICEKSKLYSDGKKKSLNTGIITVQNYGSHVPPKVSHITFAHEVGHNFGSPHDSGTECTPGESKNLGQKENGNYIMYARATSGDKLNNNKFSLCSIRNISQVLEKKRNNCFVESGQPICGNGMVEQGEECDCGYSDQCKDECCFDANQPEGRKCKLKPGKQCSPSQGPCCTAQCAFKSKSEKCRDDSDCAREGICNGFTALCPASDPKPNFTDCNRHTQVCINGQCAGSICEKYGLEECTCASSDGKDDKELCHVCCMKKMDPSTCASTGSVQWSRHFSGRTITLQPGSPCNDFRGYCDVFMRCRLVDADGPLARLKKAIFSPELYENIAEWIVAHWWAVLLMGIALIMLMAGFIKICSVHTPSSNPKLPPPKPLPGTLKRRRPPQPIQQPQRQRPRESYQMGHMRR
# sPLA2-III inh: Blocks human group III sPLA2 activity. Q9NZ20. QFRET BODIPY PC-A2 liposome hydrolysis, fluorescence. inhibition, % at 12.2 µM. hit rate 0.56% among 370,000;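 active means inhibition above mean plus 3 SD of compounds lying within the high and low control bounds, cut at about 19% in these data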;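 further: 0% = median of test compound wells and 100% = no enzyme DMSO wells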
# ADAM17 inh: inhibitors of human ADAM17. P78536. recombinant ADAM17, EDANS/DABCYL FRET peptide cleavage. inhibition, % at 6.95 µM. hit rate 0.83% among 370,000. AID 720648;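 active means inhibition above the mean of compounds lying between control limits plus 3 SD, set per campaign, cut at about 8.5% in these data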;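 further: 0% = DMSO-only wells as the low control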
# KLK7 zymogen act: activators of human kallikrein-7 zymogen; purified proKLK7, EDANS-DABCYL substrate fluorescence; 100% is mature enzyme control, 0% vehicle; activation, % at 7 µM; hit rate 0.9% among 370,000;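 active means activation above the mean of all tested compounds plus 3 SD, computed per campaign excluding outliers beyond control limits, cut at about 13% in these data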
# PLC-beta3 inh: blocks human PLC-beta3 enzyme activity; inhibition, % at 12.2 µM; Purified PLC-beta3, fluorogenic substrate, fluorescence; hit rate 0.18% among 370,000; Q01970; in the data active means inhibition above about 11%;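 further: 0% = median of compound wells on plate and 100% = full blocker control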
# PLC-gamma1 inh: inhibitors of human phospholipase C gamma1. purified PLC-gamma1, fluorogenic substrate, fluorescence. inhibition, % at 12.2 µM. P19174. hit rate 0.84% among 370,000; in the data active means inhibition above about 9.5%
# ADAM10 confirm: human ADAM10 inhibition, confirmation | AID 743208 | ADAM10 QFRET peptide cleavage, EDANS fluorescence | shares compounds with ADAM10 inh | hit rate 1% among 2,100 | inhibition, % at 6.95 µM;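 active means inhibition above about 20% chosen separately for each screening run, limit read from the data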;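 further: 0% = DMSO wells and 100% = marimastat wells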
# ADAM17 ctr: ADAM17 inhibition, counter-screen for ADAM10 exosite hits; hit rate 0.5% among 2,100; ADAM17 QFRET peptide cleavage, EDANS fluorescence; AID 743214; inhibition, % at 6.95 µM; shares compounds with ADAM10 inh;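 active means mean triplicate inhibition above the solvent-only control wells' mean plus 3 SD, cut at about 12% in these data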;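 further: 0% = DMSO wells and 100% = marimastat wells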
# ADAM10 counter: ADAM10 inhibition, counter-screen for ADAM17 exosite hits; shares compounds with ADAM17 inh; recombinant ADAM10, EDANS/DABCYL FRET peptide cleavage, 3 h; inhibition, % at 6.95 µM; hit rate 47% among 2,900;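 active means mean inhibition over the triplicate runs exceeds the activity threshold set in the earlier primary screen, cut at about 20% in these data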;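 further: 0% = DMSO wells and 100% = marimastat wells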
# ADAM17 confirm: human ADAM17 inhibition, confirmation. shares compounds with ADAM17 inh. recombinant ADAM17, EDANS/DABCYL QFRET peptide cleavage. inhibition, % at 6.95 µM. hit rate 65% among 2,900. AID 743257;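 active means mean inhibition across replicates above the hit cutoff set in the primary screen, cut at about 8.5% in these data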;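 further: 0% = DMSO wells and 100% = marimastat wells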
# The depositor's hits bear a star; x = no result shown.
SMILES,ADAM10 inh,sPLA2-III inh,ADAM17 inh,KLK7 zymogen act,PLC-beta3 inh,PLC-gamma1 inh,ADAM10 confirm,ADAM17 ctr,ADAM10 counter,ADAM17 confirm
CC(COc1ccc(C#N)c(F)c1)CN1CCC(C(O)(c2ccccc2)c2ccccc2)CC1 (configuration not stated),2.2,-21.6,2.2,-0.4,1.2,1.9,x,x,x,x
OC(c1ccc(Cl)c(Cl)c1)c1ncc(-c2ccc(C(F)(F)F)cc2)[nH]1 (configuration not stated),26.3*,-9.5,9.0*,0.0,-0.9,0.1,7.6,1.8,29.6*,14.7*
COC(=O)C[C@@H]1CC[C@H]2[C@@H](COc3ccc(NC(=O)Nc4ccccc4Cl)cc3C(=O)N2C)O1,-2.6,0.1,-3.3,0.3,-1.0,-0.6,x,x,x,x
CC(C)NC(=O)NC(=O)CSc1nnc(COc2ccccc2Cl)o1,6.8,-18.1,0.6,0.8,1.1,3.4,x,x,x,x
C[C@@H](OC(=O)c1[nH]cnc1C(=O)NCc1ccc(CNC(=O)OC(C)(C)C)cc1)c1ccccc1,39.9*,14.5,25.3*,0.3,7.9,4.9,0.5,0.6,22.2*,11.5*
COC(=O)c1cc(-c2cccc(C#N)c2)c(=O)n2c1CCC2,-45.4,15.7,-17.9,0.1,-7.3,-2.3,x,x,x,x
COC(=O)[C@H](CC(C)C)N1Cc2nnn(CC3CCCCC3)c2-c2ccccc2S1(=O)=O,4.3,1.3,0.0,0.8,4.1,0.3,x,x,x,x
CC(NS(=O)(=O)OCC(Cl)(Cl)Cl)c1ccc(C(C)(C)C)cc1 (configuration not stated),31.0*,-0.7,14.6*,-0.1,8.9,1.9,9.2,3.0,45.4*,22.1*
OC(c1cccc(Cl)c1)c1ncc(-c2ccc(Oc3ccccc3)cc2)[nH]1 (configuration not stated),24.7*,-16.2,11.2*,-0.9,-6.0,-2.4,9.5,4.2,41.8*,21.0*
O=C(C1CCCN1S(=O)(=O)c1cccs1)N1CCc2ccccc2C1 (configuration not stated),-15.2,12.2,-2.5,-1.0,-1.2,7.8,x,x,x,x
CC(C)(C)NC(=O)C(c1ccc(-c2ccccc2)cc1)N(C[C@H]1CC[C@@H]([C@@H]2CC[C@H](CO)O2)O1)C(=O)c1ccc2ccccc2c1 (some centres not stated),21.2*,-18.2,10.3*,0.0,4.1,4.4,3.2,0.7,16.0,10.1*
O=C(NNC(=S)Nc1ccccc1)c1ccccc1[N+](=O)[O-],2.5,9.0,-0.8,-0.4,3.0,-2.9,x,x,x,x
CCc1nc2ccc(C(=O)NCc3ccc4c(c3)OCO4)cn2c1N(C)Cc1ccc(OC)cc1,29.7*,-0.5,18.7*,1.0,-47.3,-23.6,4.1,1.2,23.9*,14.8*
CC1(C(=O)Nc2ccc(Cl)cc2)Cc2c(-c3ccc(C(N)=O)cc3)ccnc2O1 (configuration not stated),3.5,4.5,-2.6,0.1,-3.0,1.6,x,x,x,x
O=C1c2ccccc2C(=O)N1CCCCN(C(=O)c1cccc([N+](=O)[O-])c1)c1ccc(Cl)cc1,25.8*,-12.1,10.2*,0.2,9.0,6.2,5.3,1.9,30.2*,14.1*
COc1cc(NC(=O)c2ccno2)cc(C(=O)Nc2cccc(C(F)(F)F)c2)c1,28.1*,-11.8,11.5*,0.5,3.7,3.4,0.0,-0.2,24.9*,13.1*
COc1ccc(S(=O)(=O)N2CCN(C(=O)CSc3nc4ccccc4nc3N3CCCCC3)CC2)cc1,0.6,-1.8,-0.3,-0.4,-1.6,0.4,x,x,x,x
CC(=O)C(N=Nc1ccccc1)(Sc1nnc(-c2ccccc2)n1-c1ccccc1)C(C)=O,26.2*,-0.1,13.8*,-1.9,1.6,-2.6,4.1,1.6,12.6,10.5*
CCCCCCCCN1C(=O)[C@H](CC(=O)NCc2ccc(OC)c(OC)c2)C[C@@]2(C(=O)OCC)CCCC=C12,30.9*,-13.3,12.8*,0.0,5.0,8.2,4.4,1.2,41.0*,22.1*
C[C@@H]1ON(C)[C@H]2C[C@H]3c4[nH]c5c(-c6ccccc6F)cccc5c4CCN3C[C@@H]12,-32.8,2.1,-9.1,3.2,-84.4,-58.4,x,x,x,x
CCOC(=O)C1(Cc2cccc(Cl)c2)CCCN(C(=O)CCOC)C1 (configuration not stated),0.0,6.3,-2.2,-0.5,2.3,1.5,x,x,x,x
Cc1ccccc1Cn1cc(CN2[C@@H](Cc3ccccc3)COc3cc(Br)ccc3S2(=O)=O)nn1,-12.2,7.1,-2.9,0.2,-2.6,0.1,x,x,x,x
CC(=O)ON1C(C)(C)CC(OC(=O)c2ccccc2)CC1(C)C,3.1,2.8,-4.4,-0.9,1.4,0.5,x,x,x,x
COc1ccc(S[C@]2(C(=O)N3CCN(c4ncccn4)CC3)CC(=O)N[C@@H]2c2ccc(OC)cc2)cc1,1.6,-6.0,0.3,1.1,-6.7,-3.8,x,x,x,x
CCN(CC)c1ccc(C=NNC(=O)Cc2cc(=O)[nH][nH]2)c(O)c1,-10.8,-0.5,-1.9,-5.5,-59.4,-40.8,x,x,x,x
Cc1ccc(NC(=O)c2nc[nH]c2C(=O)N[C@H](C)c2ccccc2)cc1,20.3*,-14.4,12.7*,0.3,0.6,1.2,4.6,2.0,19.9*,11.5*
COc1cccc(/C=N\N2CCN(c3ccc(C)cc3)CC2)c1O,4.0,1.7,0.4,0.3,0.9,1.0,x,x,x,x
C#CCN(C[C@@H]1[C@@H](OC(=O)NCc2ccc(OC)c(OC)c2)[C@@H](OC(=O)NCc2ccc(OC)c(OC)c2)CN(C(=O)OC(C)C)N1C(=O)OC(C)C)S(=O)(=O)c1ccc(C)cc1,26.9*,-13.4,11.2*,0.1,0.2,-2.3,3.6,1.0,43.2*,22.1*
C[C@H](NC(=O)c1nc[nH]c1C(=O)N[C@@H](Cc1ccccc1)C(=O)OC(C)(C)C)C(=O)OCc1ccccc1,24.9*,-9.4,10.4*,0.8,8.7,5.5,8.6,3.5,37.9*,25.0*
